Screens as filed in PubChem BioAssay.
HCV inhibitor: HCV inhibition; Potency, µM (top dose mostly 41.8 µM), hits mostly inhibitors; Huh7.5.1 HCVcc-Cre infection, luciferase reporter, 44 h; hit rate 3.4% among 340,000
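Infectious HCV cell culture screen: compound-treated cells (1,000/well, pre-plated 4 h) are infected with HCVcc-Cre at roughly 0.5 moi and grown 44 h. Infection is quantified by luciferase signal after 15 min substrate incubation at room temperature.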
Sm TGR block: S. mansoni TGR enzyme inhibition; Potency, µM (highest dose often 114 µM), most hits filed as inhibitors; purified TGR, DTNB reduction, TNB absorbance 405 nm; hit rate 3% among 360,000; AID 485364; further: nearly all actives have a fitted effect of over 60% in size
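TGR 20 nM + NADPH 100 uM (dispensed conc.), cpd preinc 15 min RT; start with NADPH (500 uM addition) then DTNB (15 mM addition). Kinetic TNB absorbance, 405 nm filter. Four-parameter Hill fit across titration.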
SARS PLpro yeast: blocks SARS-CoV papain-like protease in a yeast assay | S. cerevisiae expressing SARS-CoV PLpro, growth rescue | Potency, µM (highest dose often 32.9 µM), actives largely listed as activators | hit rate 0.19% among 330,000 | AID 485353; calls by dose curve; further: nearly all actives have a fitted effect of over 55% in size
HCMV antiviral: inhibitors of human cytomegalovirus | activity change, negative = inhibition, % at 57.5 µM | HFF cells, HCMV-luciferase reporter, 72 h; active compounds read low | hit rate 4.5% among 410,000; in the data active means activity change below about -60%; inconclusive means no clear call, values can overlap the other calls; inactive means above about -39%
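Two-dose cell screen: HFF monolayers treated with compounds and infected with luciferase-expressing HCMV at 1 PFU/cell, 72 h at 37C, then lysed for luciferase measurement.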
Pf growth 48h: P. falciparum growth inhibition at 48 hours (one generation); P. falciparum luciferase growth in erythrocytes, 48 h; Potency, µM (top dose mostly 28.7 µM), most hits filed as inhibitors; hit rate 5.9% among 310,000; AID 504832
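Luminescence readout; reporter = integrated firefly luciferase in P. falciparum. RBC culture at 2% hematocrit, 0.1% parasitemia final, 37 C/5% CO2; decreased signal taken as growth inhibition.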
Pf growth 96h: P. falciparum growth inhibition at 96 hour, primary screen for plastid delayed-death inhibitors. P. falciparum luciferase reporter growth, 96 h. hit rate 6.9% among 320,000. Potency, µM (top dose mostly 28.7 µM), actives largely listed as inhibitors
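Two parasite generations (96 h, 37 C, 5% CO2) of compound exposure in infected erythrocytes (0.05% parasitemia, 2% hematocrit). Luciferase-reporter P. falciparum; decreased luminescence indicates inhibited growth, aimed at apicoplast-acting delayed death.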
Each line names hits and unclear results; the compound was inactive in the other large screens; ! = a repeat was not active. The list is not random: actives were taken first. Their share in the collection is about 15%. Unless noted, the call rests on the fitted dose curve; in most records, active means well fitted curve in the direction sought with a large enough effect; inconclusive means small, poorly fitted or top-dose-only effect, or another doubt; inactive means no such curve, though single readings can be large; an effect the other way counts as inactive or inconclusive.

Cc1cc(C(=O)NCC(=O)OC(C)C(=O)N2CCOCC2)ccc1[N+](=O)[O-] (configuration not stated)	HCMV antiviral inconclusive, Pf growth 48h inconclusive, Pf growth 96h 7.4µM
O=C(NNC(=O)c1cc(-c2ccncc2)nc2ccccc12)Nc1ccc(F)cc1	Pf growth 48h inconclusive
Clc1ccc(OCc2nnc(SCc3nc4ccccc4[nH]3)n2Cc2ccco2)cc1	HCV inhibitor 10µM, Sm TGR block inconclusive, HCMV antiviral -80, Pf growth 48h inconclusive
CCN1CCN(c2cc(C)c3cc(NC(=O)/C=C/c4cccc(OC)c4OC)ccc3n2)CC1	HCMV antiviral -99.7 (no result: HCV inhibitor, SARS PLpro yeast, Pf growth 48h, Pf growth 96h)
O=C(NCc1ccccc1Cl)c1ccc(S(=O)(=O)N2CCCC2)cc1	Pf growth 48h inconclusive, Pf growth 96h inconclusive
COc1cc2c(cc1OC)C(=Cc1ccc(N(C)C)cc1)C=C2	HCV inhibitor 10µM (no result: Sm TGR block, SARS PLpro yeast, Pf growth 48h, Pf growth 96h)
CCOc1ccc(N(CC(=O)NN=C2CCCC2)S(C)(=O)=O)cc1	Pf growth 96h inconclusive
O=C(C1CCN(c2ncnc3c2nc2n3CCCCC2)CC1)N1CCN(c2ccccc2F)CC1	HCMV antiviral -64.1!
COc1ccc(-n2ccn(CC(=O)Nc3ccc(C)cc3C)c(=O)c2=O)cc1	none (no result: HCV inhibitor, SARS PLpro yeast, Pf growth 48h, Pf growth 96h)
C=CCOc1nc2sc(C)c(C)c2c(=O)n1-c1ccccc1	Pf growth 96h 8.3µM
COc1ccc(NC(=O)c2ccc3c(c2)C(=O)N(CC2CCCO2)C3=O)cc1O (configuration not stated)	none
O=C(Cn1c(=O)n(Cc2ccco2)c(=O)c2c3c(sc21)CCCCC3)Nc1ccccc1	Sm TGR block 10µM, Pf growth 48h inconclusive, Pf growth 96h 12µM
Oc1[nH]c2ccccc2c1N=Nc1nc2ccccc2s1	none (no result: Pf growth 48h)
COc1ccc(N=C(c2ccccc2)c2c(C)[nH]n(-c3ccccc3)c2=O)c(OC)c1	HCV inhibitor inconclusive, HCMV antiviral inconclusive, Pf growth 96h inconclusive
N#Cc1ccc(C23CC4(C2)[C@H](CN(Cc2cccnc2)[C@@H]4c2ccccc2)C3c2ccccc2)cc1 (some centres not stated)	HCV inhibitor inconclusive, Sm TGR block inconclusive, Pf growth 48h 4.1µM, Pf growth 96h 3.7µM
Cc1c(NC(=O)CN2C(=O)NC(CCc3ccccc3)C2=O)c(=O)n(-c2ccccc2)n1C (configuration not stated)	Sm TGR block 22µM
Cc1ccc(C)c(S(=O)(=O)N2CCCCC2CCNC(=O)C(=O)NCc2ccco2)c1 (configuration not stated)	HCV inhibitor 11µM, Pf growth 48h inconclusive, Pf growth 96h inconclusive
Cc1ccc(CN2CC(C(=O)N3CCN(c4ccccc4Cl)CC3)CC2=O)cc1 (configuration not stated)	HCV inhibitor inconclusive, Pf growth 48h 6.6µM, Pf growth 96h 12µM
Cc1ccc(CN2CCC(C)(Oc3cccc(Cl)c3)C2)cc1 (configuration not stated)	none (no result: HCV inhibitor, Sm TGR block, SARS PLpro yeast, Pf growth 48h, Pf growth 96h)
CSCCC(NS(=O)(=O)c1ccc(Cl)cc1)C(=O)O (configuration not stated)	none
CCCCNC(=O)c1ccc(SCC(=O)N(CC)CC)c([N+](=O)[O-])c1	Pf growth 96h 1.04µM
Cc1cccc[n+]1CC(=O)c1ccc(NC(=O)c2ccccc2)cc1	Sm TGR block inconclusive, Pf growth 48h 2.9µM
CCC(=O)Nc1ccccc1-c1nc2ccccc2n(CC(=O)c2ccc(Br)cc2)c1=O	none (no result: HCV inhibitor, SARS PLpro yeast, Pf growth 48h, Pf growth 96h)
COc1ccc(-c2noc(N3CCC(C(=O)N4CCN(c5ccccc5OC)CC4)CC3)n2)cc1	HCMV antiviral -77 (no result: HCV inhibitor, SARS PLpro yeast, Pf growth 48h, Pf growth 96h)
CC12CC[C@H]3[C@@H](CCC4(O)C[C@H](O)CCC34/C=N/NC(=O)Cc3ccccc3)C1(O)CCC2C1=CC(=O)OC1 (some centres not stated)	HCMV antiviral -66, Pf growth 48h inconclusive
COc1ccc(C(=O)NCC(c2ccccc2)c2ccccc2)cc1S(=O)(=O)N1CCOCC1	none (no result: Sm TGR block, SARS PLpro yeast, Pf growth 48h, Pf growth 96h)
O=C1CC(N2CCCc3ccccc32)C(=O)N1c1ccccc1Cl (configuration not stated)	Sm TGR block 20µM, Pf growth 96h inconclusive
Cc1ccc(NC(=O)CSc2nnc(-c3ccoc3C)n2CCCN(C)C)cc1Cl	none
Cc1cc(C)c2c(N)c(C(=O)c3ccccc3)oc2n1	Pf growth 96h 2.33µM (no result: HCV inhibitor, SARS PLpro yeast)
O=C(Nc1cccc(C(F)(F)F)c1)c1cccnc1	none (no result: SARS PLpro yeast, Pf growth 96h)
Oc1ccc(F)c2cccnc12	HCV inhibitor inconclusive, Pf growth 48h inconclusive, Pf growth 96h 15µM
